Source: PubChem (several laboratories)
PfHsp90 yeast 2: growth inhibition of PfHsp90-expressing yeast, primary screen, antimalarial PfHsp90 inhibitor project, S. cerevisiae, BacTiter-Glo luminescence, single point, set 2. BacTiter-Glo ATP, 48 h; yeast lacking PDR1 and PDR3 efflux regulators. inhibition, % at 9.4 µM. 0.32% of 310,000 active;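 active means every replicate shows inhibition above about 80%, whatever the replicate mean, limit read from the data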;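 further: 0% = DMSO neutral controls and 100% = 20 µM radicicol positive controls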
SKKanGAS inh: S. pyogenes SKKanGAS growth inhibitors in kanamycin, primary screen, streptokinase expression inhibitor project, SKKanGAS strain, BacTiter-Glo luminescence. 6 h. inhibition, % at 7.5 µM. 1.3% of 300,000 active;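 active means mean replicate score, as percent of positive control median, at least 50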;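 further: strain carries kanamycin resistance gene driven by streptokinase promoter and grows in 40 µg/ml kanamycin; loss of luminescence reflects streptokinase promoter inhibition or plain growth inhibition; 0% = median of DMSO wells and 100% = positive control at its reference dose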
tim10-1 inh: growth inhibitors of tim10-1 mutant yeast, primary screen, luminescence, uHTS; S. cerevisiae tim10-1 ts strain growth, BacTiter-Glo, 24 h; inhibition, % at 20 µM; 2.2% of 330,000 active; AID 463190, 2010;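 active means inhibition of at least 40%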;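 further: mutant grown at 25 °C; 0% = DMSO wells with yeast and 100% = wells holding no yeast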
TIM10 inh: growth inhibitors of isogenic TIM10 control yeast, primary screen, counter-screen for tim10-1 yeast inhibitor project, luminescence, uHTS; S. cerevisiae TIM10 strain growth, BacTiter-Glo luminescence, 24 h; inhibition, % at 10 µM; 1.4% of 330,000 active;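 active means inhibition of 40% or more at the single tested concentration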;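 further: wild-type TIM10 isogenic control strain grown at permissive 25 °C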
tim23-1 inh: growth inhibitors of tim23-1 mutant yeast, primary screen, luminescence, uHTS | AID 463212, 2010 | S. cerevisiae tim23-1 growth, BacTiter-Glo luminescence, 24 h | inhibition, % at 20 µM | 1.3% of 330,000 active;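 active means growth inhibition of the mutant yeast at or above 50%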;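 further: temperature-sensitive mutant grown at 25 °C; plate controls were DMSO-treated mutant yeast for no effect and medium wells lacking yeast for full effect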
NALP3 yeast inh: NALP3 inflammasome inhibitors in reconstituted yeast, primary screen, luminescence, uHTS | Yeast reconstituted NLRP3/ASC/caspase-1, beta-gal luminescence, 24 h | 0.39% of 330,000 active | AID 2825, 2010 | inhibition, % at 10 µM;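 active means inhibition of 50% or more; inactive means inhibition below 50%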;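 further: plate controls were induced DMSO wells for no effect and uninduced yeast grown without galactose for full effect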
tim10-1 conf: growth inhibitors of tim10-1 mutant yeast, confirmation, single concentration, luminescence, S. cerevisiae. shares compounds with tim10-1 inh. S. cerevisiae tim10-1 ts strain growth, BacTiter-Glo, 24 h. inhibition, % at 20 µM. 56% of 7,400 active;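 active means inhibition of yeast growth at or above a set limit in either of two repeat tests at 20 µM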;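 further: tim10-1 mutant grown at permissive 25 °C to find synthetic lethal compounds; 0% = DMSO yeast wells and 100% = medium wells without yeast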
TIM10 conf: growth inhibitors of wild-type TIM10 yeast, confirmation, counter-screen for tim10-1 synthetic lethality project, single concentration, luminescence, S. cerevisiae; shares compounds with TIM10 inh; inhibition, % at 10 µM; AID 463215, 2010; 63% of 4,600 active; S. cerevisiae tim10 strain growth, BacTiter-Glo luminescence, 24 h;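 active means inhibition of yeast growth at or above a set limit in either of two replicates at 10 µM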;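 further: this counterscreen used the strain with wild-type TIM10; 0% = yeast with DMSO and 100% = medium wells lacking yeast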
tim23-1 confirm: tim23-1 mutant yeast growth inhibitors, confirmation, luminescence, single concentration | shares compounds with tim23-1 inh | S. cerevisiae tim23-1 growth, BacTiter-Glo luminescence, 24 h | inhibition, % at 20 µM | 83% of 4,400 active;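 active means inhibition above about 39% in either of two replicate wells at 20 µM, limit read from the data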;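 further: temperature-sensitive tim23-1 mutant grown at 25 °C; 0% = DMSO wells with yeast and 100% = medium wells without yeast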
The depositor's hits bear a star. This is a sample that favours compounds with a hit; in the whole collection about 4.5% have one here.

For COc1ccc(/C(N)=N/OC(=O)CCC2CCCC2)cc1 the results were PfHsp90 yeast 2 7, SKKanGAS inh 5, tim10-1 inh 60*, TIM10 inh 54*, tim23-1 inh 65*, NALP3 yeast inh 4, tim10-1 conf 56*, TIM10 conf 53* and tim23-1 confirm 67*.
For O=C(/C=C/c1cccc(Cl)c1)c1ccc([N+](=O)[O-])o1 the results were PfHsp90 yeast 2 108*, SKKanGAS inh 63*, tim10-1 inh 94*, TIM10 inh 96*, tim23-1 inh 95*, NALP3 yeast inh 43, tim10-1 conf 96*, TIM10 conf 99* and tim23-1 confirm 99*.
For C=CCOc1ccc(C(=O)n2cc(C(=O)OC)c3ccccc32)cc1 the results were PfHsp90 yeast 2 -25, SKKanGAS inh -3, tim10-1 inh 24, TIM10 inh 12, tim23-1 inh 31 and NALP3 yeast inh 17.
Screening CC1=NNC(=O)/C1=C\c1cn(-c2ccccc2)nc1-c1ccc(Cl)cc1 returned PfHsp90 yeast 2 0, SKKanGAS inh 66*, tim10-1 inh 83*, TIM10 inh 89*, tim23-1 inh 89*, NALP3 yeast inh 34, tim10-1 conf 71*, TIM10 conf 89* and tim23-1 confirm 68*.
Cc1sc(NC(=O)CCl)c(C(=O)c2ccccc2)c1C was read as PfHsp90 yeast 2 -2, SKKanGAS inh 13, tim10-1 inh 43*, TIM10 inh 46*, tim23-1 inh 52*, NALP3 yeast inh 20, tim10-1 conf 39*, TIM10 conf 9 and tim23-1 confirm 38*.
Screening N/C(=N\OC(=O)C12CC3CC(CC(C3)C1)C2)c1ccccc1 returned PfHsp90 yeast 2 -37, SKKanGAS inh -14, tim10-1 inh 65*, TIM10 inh 79*, tim23-1 inh 70*, NALP3 yeast inh 13, tim10-1 conf 54*, TIM10 conf 78* and tim23-1 confirm 71*.
Screening O=C(NCCN1C(=O)S/C(=C\c2ccc(Cl)cc2Cl)C1=O)C1=COCCO1 returned PfHsp90 yeast 2 -1, SKKanGAS inh -9, tim10-1 inh 41*, TIM10 inh 47*, tim23-1 inh 57*, NALP3 yeast inh 31, tim10-1 conf 47*, TIM10 conf 48* and tim23-1 confirm 67*.
Screening CC(C)(C)OC(=O)C[C@@H]1C/C=C\C[C@@H](CC(=O)N(CCO)Cc2ccccc2)C(=O)N[C@H](C(C)(C)C)COC1=O returned PfHsp90 yeast 2 3, tim10-1 inh 7, TIM10 inh -2, tim23-1 inh 12 and NALP3 yeast inh 12.
NNc1nc(-c2ccccc2)cc(-c2ccccc2)n1 was read as PfHsp90 yeast 2 -55, SKKanGAS inh 16, tim10-1 inh 43*, TIM10 inh 49*, tim23-1 inh 55*, NALP3 yeast inh 18, tim10-1 conf 48*, TIM10 conf 11 and tim23-1 confirm 56*.
`Cc1ccc(-c2cn(-c3ccccc3)c(=S)[nH]2)cc1C` gave PfHsp90 yeast 2 -4, SKKanGAS inh 46, tim10-1 inh 47*, TIM10 inh 48*, tim23-1 inh 52*, NALP3 yeast inh 37, tim10-1 conf 21, TIM10 conf 42* and tim23-1 confirm 49*.
`COCCCNC(=O)C[C@H]1C[C@H](C(=O)N(C(C)C)C(C)C)[C@@]2(C)c3[nH]c4cc(CCC(=O)N(C)C)ccc4c3CCN2C1=O` gave PfHsp90 yeast 2 8, tim10-1 inh 17, TIM10 inh -1 and tim23-1 inh 29.
O=C(Oc1ccc(/C=N/O)cc1)c1ccccc1 was read as PfHsp90 yeast 2 9, SKKanGAS inh 6, tim10-1 inh 23, TIM10 inh 20, tim23-1 inh 45 and NALP3 yeast inh 11.
`CCC(=O)Oc1oc(-c2ccccc2)nc1C=Nc1ccc(C)cc1` gave PfHsp90 yeast 2 1, SKKanGAS inh -1, tim10-1 inh 19, TIM10 inh 32, tim23-1 inh 46 and NALP3 yeast inh 10.
Screening CC1CCN(C(=O)CSCC(=O)Nc2nc(-c3cccs3)cs2)CC1 returned PfHsp90 yeast 2 -44, SKKanGAS inh -6, tim10-1 inh 43*, TIM10 inh 31, tim23-1 inh 54*, NALP3 yeast inh 25, tim10-1 conf 27 and tim23-1 confirm 49*.
Screening COC(=O)C1=C(C)NC(=S)NC1c1ccc(-c2cccc(Cl)c2)o1 (centres undefined) returned PfHsp90 yeast 2 17, SKKanGAS inh -2, tim10-1 inh 50*, TIM10 inh 53*, tim23-1 inh 52*, NALP3 yeast inh 12, tim10-1 conf 39*, TIM10 conf 1 and tim23-1 confirm 49*.
Screening COc1cc(C(C[N+](=O)[O-])c2c(-c3ccccc3)cc3ccccn23)cc(OC)c1OC (centres undefined) returned PfHsp90 yeast 2 -2, SKKanGAS inh -1, tim10-1 inh 41*, TIM10 inh 34, tim23-1 inh 54*, NALP3 yeast inh 20, tim10-1 conf 33* and tim23-1 confirm 69*.
For COc1ccccc1C1Nc2cccc3cccc(c23)N1 the results were PfHsp90 yeast 2 10, SKKanGAS inh 2, tim10-1 inh 21, TIM10 inh 9, tim23-1 inh 26 and NALP3 yeast inh 12.
`N#CC(c1cccc(Cl)c1)c1ccc2c(C(F)(F)F)cc(C(F)(F)F)nc2n1` (centres undefined) gave PfHsp90 yeast 2 16, SKKanGAS inh 95*, tim10-1 inh 88*, TIM10 inh 75*, tim23-1 inh 79*, NALP3 yeast inh 12, tim10-1 conf 70*, TIM10 conf 65* and tim23-1 confirm 72*.
For CCCC(=O)OC(C(=O)Nc1cc(C(F)(F)F)ccc1Cl)c1ccccc1 (centres undefined) the results were PfHsp90 yeast 2 0, SKKanGAS inh -13, tim10-1 inh 3, TIM10 inh -2, tim23-1 inh 10 and NALP3 yeast inh -2.
